# From PubChem BioAssay AID1159580 (chemical genetic matrix, 2015)
# Out of some 5,500 compounds screened, about 2,000 (36%) were called active. Inconclusive results (about 18%) are left out. Some of the results follow. Values without a mark were called inactive. Cut-off read from the data, not from the text of the source: active = normalized growth mostly below about 0.91 (no sharp cut-off); inconclusive = no clear call, values can overlap the other calls; inactive = mostly above about 0.92.
# Assay: chemical genetic growth profiling, strain panel (AID 1159580);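 note: tested at 20 µM; growth read once vehicle control cultures reached saturation at 30 °C; 1 = growth at the plate median or of vehicle wells; lower values mean less growth of the strain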
# Details: growth OD
smiles,measurement,setting,value
COc1cc(O)c(C(=O)c2ccccc2)c(OC)c1,normalized growth,"S. cerevisiae deletion strains, locus YAL013W, strain DEP1, hits give low values",0.982
same,normalized growth,"S. cerevisiae deletion strains, locus YBR021W, strain FUR4, hits give low values",0.898
same,normalized growth,"S. cerevisiae deletion strains, locus YBR229C, strain ROT2, hits give low values",0.985
same,normalized growth,"S. cerevisiae deletion strains, locus YCL029C, strain bik1, hits give low values",0.996
same,normalized growth,"S. cerevisiae deletion strains, locus YDL035C, strain GPR1, hits give low values",0.972
same,normalized growth,"S. cerevisiae deletion strains, locus YDL074C, strain BRE1, hits give low values",0.922
same,normalized growth,"S. cerevisiae deletion strains, locus YDL101C, strain DUN1, hits give low values",0.986
same,normalized growth,"S. cerevisiae deletion strains, locus YDL134C, strain PPH21, hits give low values",0.984
same,normalized growth,"S. cerevisiae deletion strains, locus YDL185W, strain tfp1, hits give low values",0.989
same,normalized growth,"S. cerevisiae deletion strains, locus YDL192W, strain arf1, hits give low values",0.982
same,normalized growth,"S. cerevisiae deletion strains, locus YDR101C, strain arx1, hits give low values",0.961
same,normalized growth,"S. cerevisiae deletion strains, locus YDR150W, strain NUM1, hits give low values",0.994
same,normalized growth,"S. cerevisiae deletion strains, locus YDR162C, strain NBP2, hits give low values",0.907
same,normalized growth,"S. cerevisiae deletion strains, locus YDR318W, strain mcm21, hits give low values",0.956
same,normalized growth,"S. cerevisiae deletion strains, locus YDR388W, hits give low values",0.978
same,normalized growth,"S. cerevisiae deletion strains, locus YDR502C, strain sam2, hits give low values",0.937
same,normalized growth,"S. cerevisiae deletion strains, locus YEL061C, strain CIN8, hits give low values",0.984
same,normalized growth,"S. cerevisiae deletion strains, locus YER110C, hits give low values",0.994
same,normalized growth,"S. cerevisiae deletion strains, locus YER155C, strain BEM2, hits give low values",0.989
same,normalized growth,"S. cerevisiae deletion strains, locus YER167W, strain BCK2, hits give low values",0.954
same,normalized growth,"S. cerevisiae deletion strains, locus YGL078C, strain dbp3, hits give low values",0.99
same,normalized growth,"S. cerevisiae deletion strains, locus YGL086W, strain mad1, hits give low values",0.983
same,normalized growth,"S. cerevisiae deletion strains, locus YGL248W, strain PDE1, hits give low values",0.983
same,normalized growth,"S. cerevisiae deletion strains, locus YGR078C, strain PAC10, hits give low values",0.927
same,normalized growth,"S. cerevisiae deletion strains, locus YGR135W, strain pre9, hits give low values",0.92
same,normalized growth,"S. cerevisiae deletion strains, locus YGR229C, strain SMI1, hits give low values",0.885
same,normalized growth,"S. cerevisiae deletion strains, locus YGR252W, strain gcn5, hits give low values",0.914
same,normalized growth,"S. cerevisiae deletion strains, locus YHR030C, strain SLT2, hits give low values",0.945
same,normalized growth,"S. cerevisiae deletion strains, locus YHR079C, strain IRE1 (second series), hits give low values",0.966
same,normalized growth,"S. cerevisiae deletion strains, locus YHR094C, strain hxt1, hits give low values",0.986
same,normalized growth,"S. cerevisiae deletion strains, locus YHR129C, strain ARP1, hits give low values",0.972
same,normalized growth,"S. cerevisiae deletion strains, locus YHR200W, strain rpn10, hits give low values",0.985
same,normalized growth,"S. cerevisiae deletion strains, locus YIL066C, strain RNR3, hits give low values",0.938
same,normalized growth,"S. cerevisiae deletion strains, locus YIL073C, strain SPO22, hits give low values",1
same,normalized growth,"S. cerevisiae deletion strains, locus YIL125W, strain kgd1, hits give low values",0.981
same,normalized growth,"S. cerevisiae deletion strains, locus YIR030C, strain dcg1, hits give low values",0.979
same,normalized growth,"S. cerevisiae deletion strains, locus YJL095W, strain BCK1, hits give low values",0.806
same,normalized growth,"S. cerevisiae deletion strains, locus YJL134W, strain LCB3, hits give low values",0.986
same,normalized growth,"S. cerevisiae deletion strains, locus YJL168C, strain set2, hits give low values",0.99
same,normalized growth,"S. cerevisiae deletion strains, locus YJL187C, strain SWE1 (second series), hits give low values",0.964
same,normalized growth,"S. cerevisiae deletion strains, locus YJR043C, strain POL32, hits give low values",0.981
same,normalized growth,"S. cerevisiae deletion strains, locus YJR075W, strain HOC1, hits give low values",0.935
same,normalized growth,"S. cerevisiae deletion strains, locus YKL009W, strain mrt4, hits give low values",0.99
same,normalized growth,"S. cerevisiae deletion strains, locus YKL068W, hits give low values",0.986
same,normalized growth,"S. cerevisiae deletion strains, locus YKL085W, strain MDH1 (second series), hits give low values",0.987
same,normalized growth,"S. cerevisiae deletion strains, locus YKL085W, strain MDH1, hits give low values",0.987
same,normalized growth,"S. cerevisiae deletion strains, locus YKL190W, strain CNB1, hits give low values",0.991
same,normalized growth,"S. cerevisiae deletion strains, locus YKR001C, strain vps1, hits give low values",0.936
same,normalized growth,"S. cerevisiae deletion strains, locus YLR039C, strain RIC1, hits give low values",0.827
same,normalized growth,"S. cerevisiae deletion strains, locus YLR058C, strain SHM2, hits give low values",0.984
same,normalized growth,"S. cerevisiae deletion strains, locus YLR102C, strain apc9, hits give low values",0.98
same,normalized growth,"S. cerevisiae deletion strains, locus YLR262C, strain YPT6, hits give low values",0.817
same,normalized growth,"S. cerevisiae deletion strains, locus YLR268W, strain sec22, hits give low values",0.904
same,normalized growth,"S. cerevisiae deletion strains, locus YLR330W, strain CHS5, hits give low values",0.984
same,normalized growth,"S. cerevisiae deletion strains, locus YLR342W, strain FKS1 (second series), hits give low values",0.88
same,normalized growth,"S. cerevisiae deletion strains, locus YLR371W, strain rom2, hits give low values",0.991
same,normalized growth,"S. cerevisiae deletion strains, locus YLR418C, strain cdc73, hits give low values",0.813 (active)
same,normalized growth,"S. cerevisiae deletion strains, locus YML016C, strain PPZ1, hits give low values",0.981
same,normalized growth,"S. cerevisiae deletion strains, locus YML032C, strain rad52, hits give low values",0.994
same,normalized growth,"S. cerevisiae deletion strains, locus YML124C, strain tub3, hits give low values",0.983
same,normalized growth,"S. cerevisiae deletion strains, locus YMR078C, strain ctf18, hits give low values",0.98
same,normalized growth,"S. cerevisiae deletion strains, locus YMR223W, strain ubp8, hits give low values",0.966
same,normalized growth,"S. cerevisiae deletion strains, locus YMR263W, strain SAP30, hits give low values",0.962
same,normalized growth,"S. cerevisiae deletion strains, locus YMR307W, strain GAS1, hits give low values",0.647
same,normalized growth,"S. cerevisiae deletion strains, locus YNL067W, strain RPL9B, hits give low values",0.953
same,normalized growth,"S. cerevisiae deletion strains, locus YNL128W, strain TEP1, hits give low values",0.991
same,normalized growth,"S. cerevisiae deletion strains, locus YNL153C, strain GIM3, hits give low values",0.961
same,normalized growth,"S. cerevisiae deletion strains, locus YNL233W, strain BNI4, hits give low values",0.904
same,normalized growth,"S. cerevisiae deletion strains, locus YNL250W, strain rad50, hits give low values",1
same,normalized growth,"S. cerevisiae deletion strains, locus YNL271C, strain bni1, hits give low values",0.982
same,normalized growth,"S. cerevisiae deletion strains, locus YNL298W, strain CLA4, hits give low values",0.987
same,normalized growth,"S. cerevisiae deletion strains, locus YNL307C, strain MCK1, hits give low values",0.73 (active)
same,normalized growth,"S. cerevisiae deletion strains, locus YNL322C, strain KRE1, hits give low values",0.99
same,normalized growth,"S. cerevisiae deletion strains, locus YNR052C, strain pop2, hits give low values",1.01
same,normalized growth,"S. cerevisiae deletion strains, locus YOL006C, strain TOP1, hits give low values",0.824
same,normalized growth,"S. cerevisiae deletion strains, locus YOL012C, strain htz1",0.9
same,normalized growth,"S. cerevisiae deletion strains, locus YOL147C, strain pex11, hits give low values",0.965
same,normalized growth,"S. cerevisiae deletion strains, locus YOR061W, strain CKA2, hits give low values",0.989
same,normalized growth,"S. cerevisiae deletion strains, locus YOR069W, strain VPS5, hits give low values",0.987
same,normalized growth,"S. cerevisiae deletion strains, locus YOR136W, strain idh2, hits give low values",1.01
same,normalized growth,"S. cerevisiae deletion strains, locus YOR144C, strain elg1, hits give low values",0.983
same,normalized growth,"S. cerevisiae deletion strains, locus YOR184W, strain ser1, hits give low values",0.931
same,normalized growth,"S. cerevisiae deletion strains, locus YOR316C, strain cot1, hits give low values",0.981
same,normalized growth,"S. cerevisiae deletion strains, locus YPL055C, strain LGE1, hits give low values",0.927
same,normalized growth,"S. cerevisiae deletion strains, locus YPL241C, strain CIN2, hits give low values",0.986
same,normalized growth,"S. cerevisiae deletion strains, locus YPR119W, strain clb2, hits give low values",0.98
same,normalized growth,"S. cerevisiae deletion strains, locus YPR141C, strain kar3, hits give low values",0.99
same,normalized growth,"S. cerevisiae deletion strains, locus YPR163C, strain tif3, hits give low values",0.928
same,normalized growth,"S. cerevisiae deletion strains, locus YPR167C, strain met16, hits give low values",0.978
same,normalized growth,"S. cerevisiae deletion strains, strain wtn01, hits give low values",0.929
same,normalized growth,"S. cerevisiae strains, strain wild type, hits give low values",0.983
